Some test systems named below: BT-549 breast; MDA-MB-435 melanoma; SW-620 colon; MCF7 breast; HCT-116 colon; HCC-2998 colon; KM12 colon.
Common to all, as to assay: NCI-60 one-dose screen, 48 h (100 = growth as untreated, 0 = no growth, -100 = all killed)
Common to all, as to settings: 10 µM

The panel holds about 83,000 compounds, 20% with a hit somewhere; the sample as a whole holds those more often.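 48-hour exposure, single concentration, 96-well plates; percent growth endpoint where 0 means no net growth. Active: below 10.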 Values without a mark were called inactive. Activity calls are given as the source filed them.

Take `C[C@H](NC(=O)[C@@H]1CSSC[C@@H](NC(=O)Cc2nc3ccccc3cc2O)C(=O)NCC(=O)N1C)c1ccccc1`: the growth is 83.8% with BT-549 breast; 70.7% in the experiment on MDA-MB-435 melanoma; 94% in the experiment on SW-620 colon; 51.7% with MCF7 breast; 44.7% in the experiment on HCT-116 colon; 94.9% in the experiment on HCC-2998 colon. The growth in the experiment with KM12 colon is 56%.
In the case of `COc1ccc(-c2ccccc2)cc1C(=O)c1ccc(-c2ccccc2)cc1`, the growth with BT-549 breast was 76.8%; in the experiment with MDA-MB-435 melanoma it was -7.15% (active); in the experiment on SW-620 colon, 52.3%; in the experiment with MCF7 breast, 50.6%; in the experiment on HCT-116 colon, 60.8%; in the experiment with HCC-2998 colon, 74.6%. In addition, in the experiment with KM12 colon, the growth was 48.5%.
On to `O=C(C=P(c1ccccc1)(c1ccccc1)c1ccccc1)c1ccc(Br)cc1`, for which the growth was 107% in the experiment with BT-549 breast; 106% in the experiment on MDA-MB-435 melanoma; 80.7% with SW-620 colon; 92.4% in the experiment with MCF7 breast; 67.8% with HCT-116 colon; 83.4% in the experiment with KM12 colon.
For the molecule `COC1OC2COC(c3ccccc3)OC2C(=O)C1NC(=O)c1ccccc1` (configuration not stated), the growth in the experiment on BT-549 breast was 107%; in the experiment on SW-620 colon, 88.2%; in the experiment with MCF7 breast, 99.6%; in the experiment with HCT-116 colon it was 99%; with HCC-2998 colon, 92.9%; with KM12 colon, 96.7%.
On to `CCN(CC)CCCOC(=O)Nc1ccccc1Cl`, for which the growth in the experiment with BT-549 breast is 111%; with MDA-MB-435 melanoma it was 105%; with SW-620 colon, 102%; in the experiment on MCF7 breast, 112%; with HCT-116 colon it was 113%; with HCC-2998 colon it was 110%. Besides, the growth in the experiment on KM12 colon is 111%.
Take `N#Cc1ncc(-c2cc(F)ccc2F)c(NC2CCCCCC2)n1`: the growth in the experiment with BT-549 breast was 76.2%; in the experiment on MDA-MB-435 melanoma it was 93.6%; in the experiment with SW-620 colon, 96.1%; in the experiment on MCF7 breast it was 82.3%; with HCT-116 colon it was 85.6%; in the experiment on HCC-2998 colon, 82.3%. Further, the growth in the experiment with KM12 colon is 36.4%.
Regarding `O=C1/C(=C/c2ccc(O)cc2)Oc2ccc(Cl)cc21`, the growth in the experiment on BT-549 breast is 63.1%; in the experiment on MDA-MB-435 melanoma, 82.5%; in the experiment on SW-620 colon, 103%; in the experiment with MCF7 breast, 43.2%; in the experiment with HCT-116 colon it was 65.7%; in the experiment on HCC-2998 colon, 101%. The growth in the experiment with KM12 colon was 101%.
Turning to `Cc1ccc(C(=O)O)c(N)c1C`, the growth with BT-549 breast was 94.3%; in the experiment on MDA-MB-435 melanoma it was 105%; with SW-620 colon, 104%; with MCF7 breast, 92.6%; in the experiment on HCT-116 colon, 92%; in the experiment on HCC-2998 colon, 106%. Moreover, in the experiment on KM12 colon, the growth is 95%.
Take `CCN1CCN(c2ccc(Nc3ncnc4c3nnn4CCc3cc(OC)cc(OC)c3)cc2)CC1`: the growth with MDA-MB-435 melanoma was 95.4%; in the experiment with SW-620 colon it was 102%; in the experiment on MCF7 breast, 85.8%; in the experiment on HCT-116 colon it was 77.9%; in the experiment on HCC-2998 colon it was 109%; with KM12 colon it was 99.1%.
For the molecule `Cc1ccc(S(=O)(=O)Nc2cccc3[nH]c(C(F)(F)F)nc23)cc1`, the growth in the experiment with BT-549 breast is 52%; in the experiment on SW-620 colon, 18.6%; in the experiment with MCF7 breast, 13.2%; in the experiment with HCT-116 colon, 23.8%; in the experiment on HCC-2998 colon, 28.1%; in the experiment on KM12 colon it was 21%.
With `O=C(COc1ccc(Cl)cc1Cl)Oc1coc(CSc2nc3ccccc3s2)cc1=O`, the growth in the experiment with BT-549 breast was 108%; in the experiment on MDA-MB-435 melanoma it was 114%; in the experiment with SW-620 colon, 20.7%; with MCF7 breast it was 102%; in the experiment on HCT-116 colon it was 105%; with KM12 colon, 110%.
As for `CCOC(=O)CSC(=S)SCC(=O)OCC`, the growth with BT-549 breast is 106%; in the experiment on MDA-MB-435 melanoma, 94.9%; with SW-620 colon, 135%; with MCF7 breast, 88.7%; with HCT-116 colon, 99.1%; in the experiment on KM12 colon, 100%.
On to `N=C(N)c1ccc(-c2ccc(-c3ccccc3)s2)s1`, for which the growth was 88.9% in the experiment with BT-549 breast; -83.3% (active) in the experiment on MDA-MB-435 melanoma; -71.1% (active) in the experiment with SW-620 colon; -71.5% (active) in the experiment on MCF7 breast; -80.8% (active) in the experiment on HCC-2998 colon.
Turning to `Nc1ncncc1-c1ccc(F)cc1`, the growth is 111% in the experiment on BT-549 breast; 102% in the experiment with MDA-MB-435 melanoma; 114% in the experiment with SW-620 colon; 110% with MCF7 breast; 108% in the experiment on HCT-116 colon; 109% with HCC-2998 colon. In the experiment on KM12 colon, the growth was 110%.
Turning to `CC(C)=C1CCC(C)C/C1=N\N=C(N)N` (configuration not stated), the growth is 107% with BT-549 breast; 101% in the experiment with MDA-MB-435 melanoma; 103% with SW-620 colon; 92.4% with MCF7 breast; 102% in the experiment on HCT-116 colon; 109% in the experiment with HCC-2998 colon. For the same molecule, the growth in the experiment with KM12 colon was 107%.

The record behind these values is PubChem BioAssay (NCI).
